Bioassay records deposited in PubChem by several laboratories.
RTF Ca sens act: cardiac RTF calcium sensitization. P19429+P45379. IANBD-labeled TnC RTF fluorescence at EC20 calcium; 0% EC20 calcium, 100% full calcium. activation, % at 7.2 µM. 340,000 compounds, 0.24% hits. AID 493008;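 active = activation above the mean over all tested compounds plus 3 SD, cut at about 30% in these data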;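 note: rise in fluorescence read as greater calcium sensitivity of cardiac thin filaments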
CRFR2-BP antag: antagonists of CRF-binding protein/CRF-R2 receptor complex; HEK293 CRF-R2/CRF-BP, CRF-induced calcium fluorescence; inhibition, % at 11.8 µM; 350,000 compounds, 0.59% hits;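 active = inhibition of the ligand-induced calcium signal above about 50% at the single tested concentration, limit read from the data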
TMEM16A inh: inhibitors of mouse TMEM16A calcium-activated chloride channel. Q8BHY3. HEK293 TMEM16A/YFP iodide influx fluorescence, ionomycin. normalized B-score (activity score, 25-100; higher = stronger inhibition) at 10 µM. 310,000 compounds, 1.2% hits. AID 588511;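 active = ratio plate-corrected score three or more library SD toward inhibition, starting fluorescence score within five deviations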;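 note: score derived from kinetic fluorescence span divided by baseline fluorescence per well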
Target sequence (Q8BHY3 whole entry, looked up): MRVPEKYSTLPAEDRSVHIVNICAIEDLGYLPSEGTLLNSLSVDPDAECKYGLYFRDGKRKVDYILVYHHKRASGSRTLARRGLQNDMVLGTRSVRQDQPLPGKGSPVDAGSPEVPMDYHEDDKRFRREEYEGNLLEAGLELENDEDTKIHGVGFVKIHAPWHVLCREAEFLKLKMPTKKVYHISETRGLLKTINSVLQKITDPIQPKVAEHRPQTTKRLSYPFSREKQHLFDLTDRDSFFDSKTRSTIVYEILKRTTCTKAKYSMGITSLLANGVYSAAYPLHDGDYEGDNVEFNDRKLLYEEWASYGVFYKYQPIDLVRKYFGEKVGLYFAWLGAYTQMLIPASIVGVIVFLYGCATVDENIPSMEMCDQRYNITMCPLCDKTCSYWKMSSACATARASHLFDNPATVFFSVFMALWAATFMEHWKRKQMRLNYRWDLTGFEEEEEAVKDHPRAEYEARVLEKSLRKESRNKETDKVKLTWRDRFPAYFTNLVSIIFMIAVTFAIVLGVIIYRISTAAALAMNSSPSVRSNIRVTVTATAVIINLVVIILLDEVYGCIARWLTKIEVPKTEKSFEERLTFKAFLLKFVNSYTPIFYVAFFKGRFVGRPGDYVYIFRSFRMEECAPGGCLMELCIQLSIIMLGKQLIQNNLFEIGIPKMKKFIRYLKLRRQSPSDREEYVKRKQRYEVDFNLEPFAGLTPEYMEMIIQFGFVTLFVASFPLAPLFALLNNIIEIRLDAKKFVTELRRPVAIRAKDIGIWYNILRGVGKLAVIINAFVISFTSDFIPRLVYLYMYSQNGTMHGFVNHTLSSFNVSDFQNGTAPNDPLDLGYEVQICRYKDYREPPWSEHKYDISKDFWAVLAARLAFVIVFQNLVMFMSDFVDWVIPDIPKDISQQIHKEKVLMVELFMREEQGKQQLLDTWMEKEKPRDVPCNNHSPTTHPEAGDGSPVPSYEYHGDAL
ANO1 activ: activates or potentiates the mouse TMEM16A chloride channel | Q8BHY3 | HEK293 TMEM16A/YFP-H148Q/I152L, iodide quench fluorescence; hits give low values | B-score at 10 µM | 340,000 compounds, 0.3% hits | AID 623877;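 active = fluorescence-ratio B-score plate-corrected deviation score at least 3 library SD below zero, with starting fluorescence score within 5 deviations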;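 note: channel opened by trigger with iodide after compound preincubation; score built on the fluorescence ratio of max minus min over baseline; more negative score means more quench and so TMEM16A activation or potentiation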
RTF Ca sens inh: cardiac RTF calcium desensitization; 340,000 compounds, 0.12% hits; IANBD-labeled cardiac RTF, Ca2+ fluorescence; P19429+P45379; inhibition, % at 7.15 µM; AID 493244;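 active = inhibition above the mean inhibition of all tested compounds plus 3 SD, cut at about 17% in these data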;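 note: assay run at fixed EC70 calcium of 1.6 mM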
CRFR2-BP ag: agonists of human CRF-binding protein/CRF-R2 receptor complex; 350,000 compounds, 0.46% hits; activation, % at 13.2 µM; AID 588473; HEK293 CRF-R2/CRF-BP, calcium dye fluorescence (FLIPR); percent of saturating CRF peptide response;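 active = activation of at least 50%, plus an integration ratio under a set limit after plate pattern correction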;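 note: plate controls were neutral control wells without compound for no effect and CRF at EC100 for full effect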
TMEM16A reconf: reconfirmed blocker of mouse TMEM16A calcium-activated chloride channel | HEK293 TMEM16A/YFP-H148Q, iodide quench fluorescence; ionomycin added to raise cell calcium | 2,300 compounds, 39% hits | inhibition, % at 10 µM | shares compounds with TMEM16A inh;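 active = mean duplicate percent inhibition, scaled so buffer wells are 0 and the reference blocker 100, over three buffer SD above buffer mean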
TMEM16A Ca cntr: alters calcium mobilization in TMEM16A HEK293 cells, counter-screen | TMEM16A/YFP HEK293, Fluo4 calcium mobilization | 2,300 compounds, 2% hits | calcium response (% of ionomycin), % at 10 µM | shares compounds with TMEM16A inh;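 active = duplicate-averaged calcium signal over 20% of the ionomycin maximum, relative to buffer baseline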;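 note: each well's signal is peak minus trough fluorescence divided by its pre-addition baseline; 0% = buffer wells and 100% = ionomycin wells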
Parental YFP cnt: parental YFP-HEK293 iodide quench counter-screen activity; 2,300 tested, under 10 active; ionomycin; shares compounds with TMEM16A inh; AID 652233; YFP ratio F(max-min)/F0 at 10 µM;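 active = yellow fluorescent protein signal ratio exceeding the buffer control mean by over 5 SD of those controls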;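 note: ratio is mean of duplicate wells from kinetic YFP trace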
ClC-1 inh: rat ClC-1 inhibition, TMEM16A specificity screen; shares compounds with TMEM16A inh; CHO ClC-1-YFP, iodide influx fluorescence quench; iodide control reads 0, buffer control 100; ratio percent, % at 10 µM; 2,300 tested, under 10 active;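 active = duplicate-mean ratio percent above the mean of iodide-only control wells, which defines zero, plus 5 of their SD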;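 note: higher percent means stronger block of ClC-1 iodide influx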
Active calls of the source: *. This is a sample that favours compounds with a hit; in the whole collection about 2.4% have one here.

O=C(c1ccco1)N1CCCC(c2nc(-c3ccc(S(=O)(=O)NCc4ccccc4)cc3)no2)C1 (configuration not stated) was read as RTF Ca sens act 1, CRFR2-BP antag -9, TMEM16A inh 25*, ANO1 activ inactive, RTF Ca sens inh -6, CRFR2-BP ag -1, TMEM16A reconf 44%*, TMEM16A Ca cntr inactive, Parental YFP cnt -1 and ClC-1 inh -16.
Cc1cc(C(=O)N2CCN(C(=O)C3CCCO3)CC2)no1 (configuration not stated) was read as RTF Ca sens act 0, CRFR2-BP antag 29, TMEM16A inh 100*, ANO1 activ inactive, RTF Ca sens inh -10, CRFR2-BP ag 0, TMEM16A reconf 20%*, TMEM16A Ca cntr inactive, Parental YFP cnt -0.96 and ClC-1 inh -6.
For Cc1ccc(NC(=O)CC2=NC(=O)C(CC(=O)Nc3ccccc3F)S2)cc1 (configuration not stated) the results were RTF Ca sens act 4, CRFR2-BP antag -7, TMEM16A inh inactive, ANO1 activ inactive, RTF Ca sens inh -4, CRFR2-BP ag -2, TMEM16A reconf inactive, TMEM16A Ca cntr inactive, Parental YFP cnt -1 and ClC-1 inh 1.
`COCCn1c(-c2ccc(NC(C)=O)cc2)nc2c1c(=O)[nH]c(=O)n2CC(C)C` gave RTF Ca sens act -4, CRFR2-BP antag -12, TMEM16A inh inactive, ANO1 activ inactive, RTF Ca sens inh -1 and CRFR2-BP ag 0.
For Cc1[nH]c2ccccc2c1SCC(=O)O the results were RTF Ca sens act 4, CRFR2-BP antag -2, TMEM16A inh inactive, ANO1 activ inactive, RTF Ca sens inh -23 and CRFR2-BP ag -1.
Screening COc1ccc(C(=O)Nc2cccc(S(=O)(=O)NC3=NCCC3)c2)cc1OC returned RTF Ca sens act 0, CRFR2-BP antag 3, ANO1 activ inactive, RTF Ca sens inh -1 and CRFR2-BP ag -1.
Screening O=C(CCc1ccccc1)Nc1ccccc1F returned RTF Ca sens act 11, CRFR2-BP antag 6, TMEM16A inh 100*, ANO1 activ inactive, RTF Ca sens inh -2, CRFR2-BP ag -3, TMEM16A reconf inactive, TMEM16A Ca cntr inactive, Parental YFP cnt -1 and ClC-1 inh -4.
Screening COc1cc(NC(=S)NN2CCN(C)CC2)cc(OC)c1OC returned RTF Ca sens act 2, CRFR2-BP antag -3, TMEM16A inh inactive, ANO1 activ inactive, RTF Ca sens inh -1 and CRFR2-BP ag 0.
`CCN(Cc1ccccc1)C(c1ccc(C)cc1)c1nnnn1C(C)(C)CC` (configuration not stated) gave RTF Ca sens act -1, CRFR2-BP antag 21, TMEM16A inh 100*, ANO1 activ inactive, RTF Ca sens inh 4, CRFR2-BP ag 2, TMEM16A reconf inactive, TMEM16A Ca cntr inactive, Parental YFP cnt -1.5 and ClC-1 inh 0.
Cc1cc(C)nc(N2CCN(c3ncnc4c3cnn4Cc3ccc(Cl)cc3Cl)CC2)n1 was read as CRFR2-BP antag 20, TMEM16A inh 100*, CRFR2-BP ag 0, TMEM16A reconf 28%*, TMEM16A Ca cntr inactive, Parental YFP cnt -1 and ClC-1 inh -20.
`Cc1onc(-c2c(Cl)cccc2Cl)c1C(=O)Nc1ccc2c(c1)OCCO2` gave RTF Ca sens act -3, CRFR2-BP antag -9, TMEM16A inh 100*, ANO1 activ inactive, RTF Ca sens inh -7, CRFR2-BP ag -1, TMEM16A reconf inactive, TMEM16A Ca cntr inactive, Parental YFP cnt -1 and ClC-1 inh -15.
Screening COc1ccc(S(=O)(=O)NCCSc2ccc(C)cc2)cc1OC returned RTF Ca sens act 5, CRFR2-BP antag 3, TMEM16A inh inactive, ANO1 activ inactive, RTF Ca sens inh -7 and CRFR2-BP ag -3.
COc1cc(/C=N/NS(=O)(=O)c2ccc(C)c([N+](=O)[O-])c2)cc([N+](=O)[O-])c1O was read as RTF Ca sens act 3, CRFR2-BP antag -4, TMEM16A inh inactive, ANO1 activ inactive, RTF Ca sens inh 2 and CRFR2-BP ag -1.
CN(C)c1ccc2cc(S(=O)(=O)O)cc(O)c2c1 was read as RTF Ca sens act 7, CRFR2-BP antag 10, ANO1 activ inactive, RTF Ca sens inh -3 and CRFR2-BP ag -2.
CS(=O)(=O)N(CC(=O)NCc1ccccn1)Cc1ccc(Cl)cc1 was read as RTF Ca sens act 2, CRFR2-BP antag -6, TMEM16A inh inactive, ANO1 activ inactive, RTF Ca sens inh 0 and CRFR2-BP ag -1.
CCN(CC1CCCO1)C(=O)c1cc(COc2ccccc2SC)on1 (configuration not stated) was read as RTF Ca sens act 1, CRFR2-BP antag -7, TMEM16A inh inactive, ANO1 activ inactive, RTF Ca sens inh -4 and CRFR2-BP ag 0.
Cc1cc2nc(/N=C(\N)NC(=O)N3c4ccccc4Sc4ccccc43)nc(C)c2cc1C was read as RTF Ca sens act 6, CRFR2-BP antag 2, TMEM16A inh inactive, ANO1 activ inactive, RTF Ca sens inh -2 and CRFR2-BP ag 0.
`CCOC(=O)c1ccc(NC(=O)CCc2nc(-c3ccccc3Cl)no2)cc1` gave RTF Ca sens act 5, CRFR2-BP antag -1, TMEM16A inh 100*, ANO1 activ inactive, RTF Ca sens inh -5, CRFR2-BP ag 0, TMEM16A reconf 38%*, TMEM16A Ca cntr inactive, Parental YFP cnt -1.1 and ClC-1 inh -28.
